Data reported in PubChem BioAssay.
For some of these results: Measured potencies and affinities stand elsewhere. Records with an inconclusive call do not appear. This is one part of the list. The source made the active and inactive calls. Unless noted, no rule for the calls is given here.

How the values were obtained:
[1] = small-molecule DNA binding by polarization – biochemical, fluorescence polarization, cherry-pick, counter-screen for EWS/Fli inhibitor project, dose response (AID 720586;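 active = fitted curve reaches a 35% signal fall AC35 below twice the sample's top valid tested dose, actives reach about 48 µM in these data; inactive = the rest, including activity in the rising direction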;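 also: 0% = neutral control median and -100% = 10 µM mitoxantrone control median; lower polarization ratio signals compound binding to DNA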)
[2] = IOSE-T80 viability loss, PAX8-independent line – cell-based, cherry-pick, selectivity assay for PAX8 inhibitor project, dose response (AID 687032;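 active = fitted half-maximal concentration for viability loss no higher than twice the top valid dose, in every repeat run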;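 also: cells exposed to compound for 96 h before reading; 0% = neutral control wells and -100% = 2 µM mitoxantrone kill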)
[3] = CMV-driven luciferase expression suppression in HEK293 – cell-based, luminescence, dry powder, counter-screen for Pax8 inhibitor project, dose response (AID 743020;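 active = signal-lowering compounds whose fitted half-maximal concentration is at or below twice the top tested dose in every run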;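 also: HEK293 cells stably expressing the CMV luciferase reporter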)
[4] = A2780 cell killing – plate reader, dry powder samples, cytotoxicity control, dose response (AID 743046);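 also: 0% = neutral control wells and -100% = cytotoxic reference compound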
[5] = OVCAR8 cell viability loss – plate reader, dry powder samples, PAX8 project, dose response (AID 743197)
[6] = general cell-killing toxicity readout – plate reader, dry powder samples, cytotoxicity control for PAX8 inhibitor project, dose response (AID 743021)
[7] = toxicity toward HepG2 liver cells – cell-based, plate reader, cherry-pick, antagonist series, cytotoxicity control, dose response (AID 743416);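 also: 0% = neutral control wells and -100% = positive control wells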
[8] = toxicity toward immortalized ovarian surface epithelium – cell-based, plate reader, dry powder samples, cytotoxicity control for PAX8 inhibitor project, dose response (AID 743045);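 also: 0% = neutral control median and -100% = positive control median; more negative values mean more cell killing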
[9] = IGROV1 cell killing – plate reader, dry powder samples, PAX8 inhibitor project, dose response (AID 743043);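 also: more negative means fewer viable cells or more cytotoxicity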
[10] = OVCAR-3 cell viability loss – plate reader, dry powder samples, PAX8 inhibitor project, dose response (AID 743044); settings: max activity: at 35 µM, active compounds read low unless noted
[11] = A549 cell cytotoxicity, dose response, cytotoxicity control, plate reader, cherry-pick, antagonist series (AID 743412);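 also: 0% = neutral control wells and -100% = positive control wells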

C(=N\Nc1ccc2ccccc2n1)/c1ccc2c(c1)OCO2
inactive: AC35 [1]

O=C(Nc1cccc(F)c1)N1CCCCN2[C@H](CO)[C@@H](c3ccc(C#Cc4ccccc4)cc3)[C@H]2C1
inactive: outcome [2] | outcome [3] | outcome [4] | outcome [5]

C[C@@H]1CN([C@H](C)CO)C(=O)c2cc(NC(=O)Nc3ccccc3)ccc2O[C@@H](C)CCCCO[C@H]1CN(C)Cc1ccc(C(F)(F)F)cc1
inactive: outcome [2] | outcome [3] | outcome [6] | outcome [4] | outcome [5]

O=C(CN1C(=O)c2ccccc2S1(=O)=O)c1ccc2c(c1)OCCO2
inactive: outcome [2] | outcome [3] | outcome [6] | outcome [7]

COc1cc(-c2cnc3c(NC=O)cc(-c4cccc(NC(C)=O)c4)cn23)cc(OC)c1OC
inactive: outcome [2] | outcome [6]

COC(=O)Cc1[nH]n(-c2nc3ccccc3s2)c(=O)c1C(C)=Nc1ccc(OC)cc1
inactive: AC35 [1]

Cc1ccc(S(=O)(=O)Nc2ccc3c(c2)C(=O)N([C@@H](C)CO)C[C@@H](C)[C@@H](CN(C)Cc2ccc(C(=O)Nc4ccccc4N)cc2)O3)cc1
inactive: AC35 [1]

COc1ccc(S(=O)(=O)N(C)C[C@@H]2OCCCC[C@H](C)Oc3ccc(NS(=O)(=O)c4ccccc4)cc3C(=O)N([C@H](C)CO)C[C@H]2C)cc1
inactive: outcome [2] | outcome [3] | outcome [6] | outcome [8] | outcome [4]

COc1cccc(-c2ccc3c(c2)[C@H]2[C@H](CCN2S(=O)(=O)c2ccccc2F)[C@@H](CO)N3)c1
inactive: outcome [2] | outcome [3] | outcome [6] | outcome [8] | outcome [4]

C[C@@H]1CCCCO[C@@H](CN(C)Cc2ccc(Cl)c(Cl)c2)[C@@H](C)CN([C@@H](C)CO)C(=O)c2cc(NC(=O)Nc3ccccc3)ccc2O1
inactive: outcome [2] | outcome [3] | outcome [6] | outcome [8] | outcome [4] | outcome [5]

CN1c2ccc(-c3cccc(C#N)c3)cc2[C@H]2[C@H](CCN2S(=O)(=O)c2ccccc2F)[C@H]1CO
inactive: outcome [2] | outcome [6] | outcome [8]

Cc1cccc(-c2ccc(C3[C@@H]4CN(C(=O)Nc5ccc(C(F)(F)F)cc5)C[C@H]3N4)cc2)c1 (stereo partly drawn)
inactive: outcome [2] | outcome [3] | outcome [4]

O=C(Nc1ccc(F)cc1)N1CC(=O)N2[C@@H](CO)[C@H](c3ccc(-c4ccc(F)cc4)cc3)[C@@H]2C1
inactive: outcome [2] | outcome [6] | outcome [9] | outcome [4]

COc1ccc(S(=O)(=O)Nc2ccc3c(c2)C(=O)N([C@@H](C)CO)C[C@H](C)[C@@H](CN(C)C(=O)Nc2ccc(F)cc2)OCCCC[C@H](C)O3)cc1
inactive: outcome [2] | outcome [3] | outcome [9] | max activity [10] -15.3% | outcome [8] | outcome [4] | outcome [5]

COc1ccc(CN(C)C[C@H]2OCCCC[C@H](C)Oc3ccc(NC(=O)Nc4ccc(C(F)(F)F)cc4)cc3C(=O)N([C@H](C)CO)C[C@H]2C)cc1
inactive: outcome [2] | outcome [3] | outcome [6] | outcome [8] | outcome [4]

C[C@@H]1CCCCO[C@H](CN(C)S(=O)(=O)c2ccc(F)cc2)[C@H](C)CN([C@@H](C)CO)C(=O)c2cc(NS(=O)(=O)c3ccc(Cl)cc3)ccc2O1
inactive: outcome [2] | outcome [3] | outcome [9] | max activity [10] -28.2% | outcome [8] | outcome [4] | outcome [5]

C[C@@H]1CCCCO[C@H](CN(C)Cc2ccc(C(F)(F)F)cc2)[C@@H](C)CN([C@@H](C)CO)C(=O)c2cc(NC(=O)Nc3ccc(F)cc3)ccc2O1
inactive: outcome [2] | outcome [6] | outcome [8]

Cc1noc(C)c1NC(=O)Nc1ccc2c(c1)CC(=O)N([C@@H](C)CO)C[C@@H](C)[C@@H](CN(C)Cc1ccc(Cl)c(Cl)c1)O2
inactive: AC35 [1]

C[C@H]1CN([C@@H](C)CO)C(=O)Cc2cc(NC(=O)NC3CCCCC3)ccc2O[C@@H]1CN(C)Cc1ccc(-c2ccccc2)cc1
inactive: outcome [2] | outcome [3] | outcome [9] | max activity [10] 18.6% [at 1 µM, active compounds read low] | outcome [8] | outcome [4] | outcome [5]

C[C@@H]1CN([C@@H](C)CO)C(=O)c2cc(NS(=O)(=O)c3ccccc3)ccc2O[C@@H]1CN(C)Cc1ccc(C(=O)Nc2ccccc2N)cc1
inactive: AC35 [1]

C[C@@H]1CN([C@@H](C)CO)S(=O)(=O)c2ccc(C#Cc3ccncc3)cc2O[C@H]1CN(C)C(=O)Nc1ccc2c(c1)OCO2
inactive: outcome [2] | outcome [3] | outcome [6] | outcome [9] | outcome [5]

COc1ccc(/C=C2\SC(=S)N(CCCC(=O)NC3CCCC3)C2=O)cc1OC
inactive: AC35 [1]

CCCC#Cc1ccc([C@@H]2[C@@H](C#N)N(C(=O)C3CCCCC3)[C@H]2CO)cc1
inactive: outcome [2] | outcome [3] | outcome [9] | outcome [8] | outcome [4]

C[C@@H]1CN([C@H](C)CO)C(=O)c2cc(NC(=O)Nc3ccc(F)cc3)ccc2O[C@@H](C)CCCCO[C@@H]1CN(C)Cc1ccc(C(F)(F)F)cc1
inactive: outcome [2] | outcome [6] | outcome [9] | outcome [8] | outcome [4]

C[C@@H]1CN([C@H](C)CO)C(=O)c2cc(NS(=O)(=O)c3ccc(F)cc3)ccc2O[C@@H](C)CCCCO[C@@H]1CN(C)Cc1ccccc1
inactive: outcome [2] | outcome [3] | outcome [9] | outcome [8] | outcome [4]

C[C@@H]1CCCCO[C@H](CN(C)Cc2ccc(Cl)c(Cl)c2)[C@@H](C)CN([C@@H](C)CO)C(=O)c2cc(NC(=O)Nc3ccccc3)ccc2O1
inactive: outcome [2] | outcome [6] | outcome [9] | max activity [10] 15.8% [at 0.26 µM, active compounds read low] | outcome [8] | outcome [4] | outcome [5]

C[C@H]1CCCCO[C@H](CN(C)C(=O)Nc2cccc3ccccc23)[C@@H](C)CN([C@@H](C)CO)C(=O)c2cc(NS(=O)(=O)c3ccc(Cl)cc3)ccc2O1
inactive: outcome [2] | outcome [3] | outcome [6] | max activity [10] -25.9% | outcome [8] | outcome [4]

C[C@@H]1CCCCO[C@H](CN(C)Cc2ccc(C(F)(F)F)cc2)[C@@H](C)CN([C@@H](C)CO)C(=O)c2cc(NC(=O)Cc3ccccc3)ccc2O1
inactive: outcome [2] | outcome [3] | outcome [6] | outcome [8] | outcome [4] | outcome [5]

C[C@@H]1CN([C@H](C)CO)C(=O)c2cc(NC(=O)Nc3ccccc3)ccc2O[C@@H](C)CCCCO[C@@H]1CN(C)Cc1ccc(Cl)c(Cl)c1
inactive: outcome [2] | outcome [9]

C#CCN(C[C@@H]1[C@@H](OC(=O)NCc2ccccc2F)[C@@H](OC(=O)NCc2ccccc2F)Cn2c(=O)ccc(=O)n21)S(=O)(=O)c1ccc(C)cc1
inactive: outcome [2] | outcome [6]

C[C@H](CO)N1C[C@H](C)[C@@H](CN(C)S(=O)(=O)c2ccc(-c3ccccc3)cc2)OCc2cn(nn2)CCCC1=O
inactive: outcome [2] | outcome [3] | outcome [9] | max activity [10] -33.1% | outcome [8] | outcome [4] | outcome [5]

N#C[C@@H]1[C@H](c2ccc(C#Cc3cccc(F)c3)cc2)[C@@H](CO)N1C(=O)C1CCCC1
inactive: outcome [11]

CCN(CC)S(=O)(=O)c1cc(NC(=O)Cn2ncc(Cl)c(Cl)c2=O)ccc1C
inactive: outcome [3] | outcome [6]

C[C@@H]1CCCCO[C@@H](CN(C)Cc2ccc(C(F)(F)F)cc2)[C@@H](C)CN([C@@H](C)CO)C(=O)c2cc(NS(=O)(=O)c3ccccc3)ccc2O1
inactive: outcome [3] | outcome [6] | outcome [9] | max activity [10] 24.1% [at 0.26 µM, active compounds read low] | outcome [8] | outcome [4]

COc1cccc2c1C(=O)c1c(O)c3c(c(O)c1C2=O)CC(O)(C(=O)CO)CC3OC1CC(N(C)C)C(O)C(C)O1 (stereo not drawn)
inactive: outcome [3] | outcome [6]

Cc1ccc(NC(=O)CN(C)C(=O)Cn2ncc(Cl)c(Cl)c2=O)cc1
inactive: outcome [3] | outcome [6]

COc1ccc(NC(=O)Nc2ccc3c(c2)C(=O)N([C@@H](C)CO)C[C@@H](C)[C@@H](CN(C)CC2CCCCC2)OCCCC[C@@H](C)O3)cc1
inactive: outcome [3] | outcome [6] | outcome [9] | max activity [10] -9.76% [at 4.2 µM, active compounds read low] | outcome [8] | outcome [4] | outcome [5]

COc1cc(OC)c2c(-c3cccc(-c4ccc(OC)c(F)c4)c3)cc(=O)oc2c1
inactive: outcome [3] | outcome [6]

CCOC(=O)Nc1ccc2c(c1)N(C(=O)CCN(CC)CC)c1ccccc1S2=O (stereo not drawn)
inactive: outcome [3] | outcome [6]

C[C@@H]1CCCCO[C@@H](CN(C)Cc2ccc(C(F)(F)F)cc2)[C@@H](C)CN([C@@H](C)CO)C(=O)c2cc(NS(=O)(=O)c3ccc(F)cc3)ccc2O1
inactive: outcome [3] | outcome [6] | outcome [9] | max activity [10] -6.83% [at 16 µM, active compounds read low] | outcome [8] | outcome [4] | outcome [5]

O=S(=O)(c1ccccc1F)N1CC[C@@H]2[C@@H](CO)Nc3ccc(C4=CCCCC4)cc3[C@@H]21
inactive: outcome [3] | outcome [6] | outcome [9] | max activity [10] 10.3% [at 4.2 µM, active compounds read low] | outcome [8] | outcome [4] | outcome [5]

C[C@H](CO)N1C[C@H](C)[C@@H](CN(C)S(=O)(=O)c2ccc(Cl)cc2)OCCCC[C@H](C)Oc2ccc(NS(=O)(=O)c3ccc(Cl)cc3)cc2C1=O
inactive: outcome [3] | outcome [6] | outcome [9] | max activity [10] -14.4% [at 8 µM, active compounds read low] | outcome [8] | outcome [4] | outcome [5]

O=C(Nc1ccccc1)NN(C(=O)CCl)c1ccccc1
inactive: outcome [3] | outcome [6]

O=C(C[C@H]1CC[C@H]2[C@@H](COC[C@@H](O)CN2Cc2ccc(Oc3ccccc3)cc2)O1)N1CCCCC1
inactive: outcome [3] | outcome [6] | outcome [9] | max activity [10] 35% | outcome [8] | outcome [4] | outcome [5]

C[C@@H]1CN([C@H](C)CO)C(=O)Cc2cc(NC(=O)Nc3ccc(F)cc3)ccc2O[C@H]1CN(C)Cc1ccc(Cl)c(Cl)c1
inactive: outcome [3] | outcome [6] | outcome [9] | max activity [10] 19.8% [at 0.5 µM, active compounds read low] | outcome [8] | outcome [4] | outcome [5]

C[C@@H]1CCCCO[C@H](CN(C)Cc2ccc(C(F)(F)F)cc2)[C@H](C)CN([C@H](C)CO)C(=O)c2cc(NS(=O)(=O)c3ccccc3)ccc2O1
inactive: outcome [3] | outcome [6] | outcome [9] | max activity [10] -11.2% | outcome [8] | outcome [4]
